AMA1-RON2 inh: disrupts binding of P. falciparum AMA1 to RON2; AlphaScreen AMA1-biotinylated RON2 peptide binding; 360,000 tested, 0.2% active; Potency, µM (titrated, usually from 58.2 µM), for inactives: at the top dose activity change, negative = inhibition, usual class: inhibitors;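 also: 0% = vehicle wells and -100% = peptide control; nearly all actives have a fitted effect of over 45% in size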
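AMA1 (3D7) with his tag at 25 nM final met compounds first, then biotinylated RON2 peptide at 25 nM; detection used donor plus acceptor beads, 10 µg/mL apiece, read by AlphaScreen after 30 min at room temperature.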
Pf growth 96h: inhibits malaria parasite growth, 96 h; Potency, µM (highest dose often 28.7 µM), for inactives: top-dose activity change, negative = inhibition, hits mostly inhibitors; 320,000 tested, 6.9% active; P. falciparum luciferase reporter growth, 96 h; also: % is scaled to controls: 0 for no effect and ±100 for the full control effect
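Cell-based qHTS: luciferase-tagged P. falciparum in erythrocytes (2% hematocrit, 0.05% parasitemia final) incubated with compounds for 96 hours, 37 C, 5% CO2; luciferase detection reagent then added and luminescence measured.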
NS1 function inh: inhibitors of influenza NS1 protein function; Potency, µM (highest dose often 46.1 µM), inactives show at the top dose activity, positive = more growth; 270,000 tested, 0.4% active; calls by dose curve; also: actives are rising curves; nearly all actives have a fitted effect of over 50% in size
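Recovery from NS1-induced slow growth read by OD600 in budding yeast switched to galactose assay medium (pH 6.0, -URA) at 1:100 dilution. Compound 23 nl per well; the matching strain lacking NS1 serves as control.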
Sm TGR inh: S. mansoni TGR enzyme inhibition; AID 485364; purified TGR, DTNB reduction, TNB absorbance 405 nm; 360,000 tested, 3% active; Q962Y6; Potency, µM (highest dose often 114 µM), for inactives: at the top dose activity change, negative = inhibition, actives largely listed as inhibitors; also: % is scaled to controls: 0 for no effect and ±100 for the full control effect; nearly all actives have a fitted effect of over 60% in size
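First, TGR (20 nM dispensed) and NADPH were mixed with compound. Second, a 15 min room-temperature incubation followed. Third, further NADPH and then DTNB were added to start the reaction. Finally, TNB absorbance was monitored kinetically.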
Pf growth 48h: P. falciparum growth inhibition at 48 hours (one generation); P. falciparum luciferase growth in erythrocytes, 48 h; Potency, µM (titrated, usually from 28.7 µM), for inactives: at the highest dose activity change, negative = inhibition, hits mostly inhibitors; 310,000 tested, 5.9% active; also: % is scaled to controls: 0 for no effect and ±100 for the full control effect
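Luciferase-expressing parasites in RBCs, 2% Hct / 0.1% parasitemia final; RPMI 1640 + 0.5% Albumax; 37 C, 5% CO2, one generation; luminescence read-out, lower signal = inhibition.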
* marks the source's active call; other numbers are inactive results. A selection: hits, their analogues and other compounds. The true share with any hit is near 11%. Unless noted, calls follow the shape of the dose curve; as a rule, active = well fitted curve in the direction sought with a large enough effect; inconclusive = small, poorly fitted or top-dose-only effect, or another doubt; inactive = no such curve, though single readings can be large; an effect the other way counts as inactive or inconclusive. Potency is read from the fitted curve at half-maximal effect.

Screening COCCn1nnnc1C(c1ccc(OC)c(OC)c1)N1CCN(c2nc3ccccc3s2)CC1 (centres undefined) returned AMA1-RON2 inh -9%, Pf growth 96h 2.9µM*, NS1 function inh -12%, Sm TGR inh -15% and Pf growth 48h 13µM*.
For COc1ccc(NC(=O)c2c(NC(=O)COc3ccccc3)sc3c2CCC(C)C3)cc1 (centres undefined) the results were Sm TGR inh -8%.
`COc1cccc(-c2cc(=O)c3cc(NC(=O)c4ccccc4)ccc3[nH]2)c1` gave AMA1-RON2 inh -9%, Pf growth 96h inconclusive, NS1 function inh 13%, Sm TGR inh -11% and Pf growth 48h inconclusive.
Screening CCOc1ccc(NC(=O)c2cccc3c(=O)c4c([nH]c23)CCCC4)cc1 returned Sm TGR inh -1%.
For CCCn1c(-c2cccnc2Cl)nc2cc(Cl)c(Cl)cc21 the results were AMA1-RON2 inh 5%, Pf growth 96h inconclusive, NS1 function inh -27%, Sm TGR inh 4% and Pf growth 48h inconclusive.
CCCc1cc(-n2cnc3ccccc32)n2c(nc3ccccc32)c1C#N was read as AMA1-RON2 inh 7%, NS1 function inh -2%, Sm TGR inh 0% and Pf growth 48h inconclusive.
For CCOC(=O)C1=C(C)NC(SCC(=O)O)=C(C#N)C1c1ccco1 (centres undefined) the results were AMA1-RON2 inh -3%, Pf growth 96h 4%, NS1 function inh 7%, Sm TGR inh -9% and Pf growth 48h 16%.
For O=C(NCCC1CCCCN1S(=O)(=O)c1ccccc1)C(=O)NCc1ccccc1 (centres undefined) the results were AMA1-RON2 inh -21%, Pf growth 96h 17µM*, Sm TGR inh 0% and Pf growth 48h -21%.
`CCCCn1c2ccc(C)cc2c2nnc(SCCN3CCCCC3)nc21` gave AMA1-RON2 inh 8%, Pf growth 96h inconclusive, NS1 function inh -6%, Sm TGR inh 11% and Pf growth 48h 13µM*.
CCCCn1c(N)c(N(CCOC)C(=O)c2ccc(-c3cccc(C(F)(F)F)c3)o2)c(=O)[nH]c1=O was read as AMA1-RON2 inh -9%, Pf growth 96h 7.4µM*, Sm TGR inh -11% and Pf growth 48h 13µM*.
Screening O=C(CSc1ncc(S(=O)(=O)c2ccc(Cl)cc2)c(=O)[nH]1)Nc1ccc2c(c1)OCCO2 returned Sm TGR inh -1%.
COc1ccc2c(c1)[C@H]1[C@H](CO2)[C@H](c2ccccc2)[C@]2(C)C(=O)N(CC3CCCO3)CC(=O)N12 (some centres undefined) was read as AMA1-RON2 inh 1%, Pf growth 96h inconclusive, Sm TGR inh -4% and Pf growth 48h inconclusive.
Screening Cc1nnc(SC2CC(=O)N(c3ccccc3)C2=O)s1 (centres undefined) returned AMA1-RON2 inh -1%, Pf growth 96h 156%, NS1 function inh -4%, Sm TGR inh 2.5µM* and Pf growth 48h 27%.
For COc1ccc(CN(Cc2cc3cc(OC)c(OC)cc3[nH]c2=O)C(=O)NC2CCCCC2)cc1 the results were AMA1-RON2 inh -4%, Pf growth 96h 1.7µM*, NS1 function inh 3% and Sm TGR inh 3%.
O=C(NCc1ccco1)/C(=C\c1ccc(F)cc1)NC(=O)c1ccco1 was read as AMA1-RON2 inh -7%, Pf growth 96h 1%, NS1 function inh 23%, Sm TGR inh 32µM* and Pf growth 48h 11%.
For CCOCCCNS(=O)(=O)c1ccc(NC(=O)N2c3ccccc3Sc3ccccc32)cc1 the results were AMA1-RON2 inh -24%, Pf growth 96h 12µM*, NS1 function inh 7%, Sm TGR inh -2% and Pf growth 48h inconclusive.
For COc1ccccc1N1CCN(C(=O)c2c(-c3ccccc3)noc2C)CC1 the results were AMA1-RON2 inh -1%, Pf growth 96h inconclusive, NS1 function inh -60%, Sm TGR inh -23% and Pf growth 48h -8%.
CCC(=O)Nc1nc2ccccc2n1Cc1ccccc1Cl was read as AMA1-RON2 inh 74%, Pf growth 96h 2.9µM*, NS1 function inh -1%, Sm TGR inh 7% and Pf growth 48h 3.3µM*.
Screening CN1CCN(c2ncnc3scc(-c4ccccc4Cl)c23)CC1 returned AMA1-RON2 inh -4%, Pf growth 96h 5.9µM*, NS1 function inh 11%, Sm TGR inh -15% and Pf growth 48h inconclusive.
For N=C(N)SCc1ccccn1 the results were AMA1-RON2 inh 0%, Pf growth 96h 0%, NS1 function inh 19%, Sm TGR inh 1% and Pf growth 48h inconclusive.
For Cc1cc(C)cc(N2C(=O)CN(Cc3sccc3C)C2=S)c1 the results were AMA1-RON2 inh 11%, Pf growth 96h inconclusive, NS1 function inh 17%, Sm TGR inh -6% and Pf growth 48h 9.3µM*.
`Cc1ccc(S(=O)(=O)C(CNS(=O)(=O)c2ccc(F)c(C(F)(F)F)c2)c2ccco2)cc1` (centres undefined) gave Sm TGR inh 0.32µM*.
Screening Cc1ccccc1C(=O)NC(=S)Nc1ccccc1C(=O)O returned AMA1-RON2 inh 38%, Pf growth 96h 10µM*, NS1 function inh 0%, Sm TGR inh 31% and Pf growth 48h 23%.
For COC(=O)c1ccccc1NC(=O)CSc1nc(Nc2ccccc2)nc(N2CCOCC2)n1 the results were AMA1-RON2 inh -10%, Pf growth 96h -10%, NS1 function inh inconclusive, Sm TGR inh -2% and Pf growth 48h 9.3µM*.
Screening O=C(Nc1nc2ccccc2s1)NC1CCCCC1 returned AMA1-RON2 inh -8%, Pf growth 96h inconclusive, NS1 function inh -6%, Sm TGR inh -11% and Pf growth 48h -8%.
Screening CCOc1ccc(N2C(=O)CC(NC3CCCCNC3=O)C2=O)cc1 (centres undefined) returned AMA1-RON2 inh 12%, Pf growth 96h -17%, NS1 function inh -4%, Sm TGR inh 22µM* and Pf growth 48h 9%.
`CCOC(=O)C1CCCCN1Cc1ccc(-c2ccccc2)cc1` (centres undefined) gave AMA1-RON2 inh -8%, Pf growth 96h inconclusive, NS1 function inh -47%, Sm TGR inh -3% and Pf growth 48h 40%.
`COc1ccccc1CN(Cc1nc2ccccc2c(=O)[nH]1)S(=O)(=O)c1ccc2ccccc2c1` gave AMA1-RON2 inh -3%, Pf growth 96h -24%, NS1 function inh 10%, Sm TGR inh 4% and Pf growth 48h 5.9µM*.
`COc1cc(/C=N/NC(=O)CSc2cc(C)c(Br)cc2C)ccc1O` gave AMA1-RON2 inh 56%, NS1 function inh 17%, Sm TGR inh -9% and Pf growth 48h 2%.
CC(=O)c1ccc(NC(=O)COC(=O)c2ccc(F)cc2F)cc1 was read as AMA1-RON2 inh -1%, Pf growth 96h 3%, NS1 function inh -12%, Sm TGR inh 5% and Pf growth 48h 20%.
Screening C/C(CC(C)(C)C1CCCCC1)=N\NC(N)=S returned AMA1-RON2 inh -1%, Pf growth 96h 2.9µM*, NS1 function inh -192% and Sm TGR inh 0%.

Screening results from PubChem.
